KB-3-1 tox = qHTS assay for MDR1-selective chemotherapeutics: Primary screen using the parental adenocarcinoma cell KB-3-1 | hit rate 1.4% among 400,000 | KB-3-1 viability, CellTiter-Glo ATP luminescence, 72 h | AID 1347075, 2019 | Potency, µM (highest dose often 46.1 µM), actives largely listed as cytotoxic; further: on the % scale 0 is the no-effect control and ±100 the full control effect; nearly all actives have a fitted effect of over 60% in size
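Screening of KB-3-1 cells (DMEM, 10% FBS, phenol-red free) ran from lowest to highest compound concentration; after 72 h at 37 °C viability was read luminescently and curves fitted.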
MCF10A rerep = A quantitative high throughput screen for small molecules that induce DNA re-replication in MCF 10a normal breast cells. MCF 10A DNA re-replication, Hoechst nuclear intensity, 48 h. Potency, µM (highest dose often 46.1 µM), for inactives: at the highest dose activity, positive = re-replication, hits mostly activators. hit rate 2.9% among 350,000; further: % of control where 0% means no effect; nearly all actives have a fitted effect of over 50% in size
HT1080-NT tox = qHTS for induction of synthetic lethality in tumor cells producing 2HG: qHTS for the HT-1080-NT fibrosarcoma cell line | HT-1080-NT fibrosarcoma viability, CellTiter-Glo ATP luminescence, 48 h | Potency, µM (top dose mostly 46.1 µM), inactives show top-dose activity, negative = less viability, actives largely listed as cytotoxic | hit rate 1.6% among 360,000 | AID 686970, 2013;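 further: NT is the 2HG producing partner of a matched IDH1 knockdown line; 0% = DMSO-treated cells and -100% = media-only wells without cells; nearly all actives have a fitted effect of over 55% in size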
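Viability by CellTiter-Glo luminescence after 48 h compound exposure at 37C of HT-1080-NT cells (750/well, RPMI, 5% FBS). % activity scaled between DMSO wells and medium-only wells, then curve-fitted and categorized by curve class.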
SW480 rereplic = A quantitative high throughput screen for small molecules that induce DNA re-replication in SW480 colon adenocarcinoma cells. hit rate 1.8% among 340,000. Potency, µM (doses to about 46.1 µM), for the others: at the highest dose re-replication activation, hits mostly activators. SW480 DNA re-replication, Hoechst DNA content imaging, 48 h; further: % of control where 0% means no effect; nearly all actives have a fitted effect of over 55% in size
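First, 250 cells per well were seeded. Next, compound or vehicle (23 nL) was pinned in, plates sat 48 hr at 37 C. Finally Hoechst was added for 40 min before fluorescence scanning.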
KB-V1 MDR tox = qHTS assay for MDR1-selective chemotherapeutics: Primary screen using the drug-selected MDR subline cells KB-V1. KB-V1 MDR cells viability, CellTiter-Glo, 72 h. Potency, µM (doses to about 46.1 µM), usual class: cytotoxic. hit rate 3.4% among 400,000. AID 1347076, 2019; further: on the % scale 0 is the no-effect control and ±100 the full control effect; nearly all actives have a fitted effect of over 60% in size
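Cytotoxicity via CellTiter-Glo luminescence after 72 h compound exposure at 37 degrees C. Cells: drug-selected KB-V1 line, DMEM phenol-red free plus 10% FBS. Compounds tested at multiple concentrations; normalized data fitted to concentration-effect curves.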
HT1080 IDH1KD tx = qHTS for induction of synthetic lethality in tumor cells producing 2HG: qHTS for the HT-1080-IDH1KD cell line; HT-1080 IDH1 knockdown viability, ATP luminescence, 48 h; Potency, µM (doses to about 46.1 µM), inactives show top-dose activity, negative = toxicity, actives largely listed as cytotoxic; hit rate 2% among 360,000; AID 686971, 2013;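 further: 0% = DMSO wells and -100% = cell-free medium wells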
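Cytotoxicity counter-line: IDH1KD HT-1080, 48 h, CellTiter-Glo. Curves classed by r2, magnitude and activity.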
Starred values were filed as active, the others as inactive; i = inactive; u = inconclusive; x = no result given; [ ] = another dose, or the depositor's remark. This is a sample that favours compounds with a hit; in the whole collection about 8% have one here. The call rests on the fitted dose curve; in most records, active means well fitted curve in the direction sought with a large enough effect; inconclusive means small, poorly fitted or top-dose-only effect, or another doubt; inactive means no such curve, though single readings can be large; an effect the other way counts as inactive or inconclusive. Potency means the concentration at half of the fitted maximal effect.

SMILES	KB-3-1 tox	MCF10A rerep	HT1080-NT tox	SW480 rereplic	KB-V1 MDR tox	HT1080 IDH1KD tx
N#C/C(=C\c1ccc(C(=O)O)cc1)c1ccccn1	i	1%	0%	26%	i	-5%
Cc1ccccc1C1c2[nH]c3ccccc3c2CCN1C(=O)c1ccc(=O)n(C)n1 (stereo unspecified)	i	-10%	u	-10%	i	u
CC(=O)Nc1cc(-c2nn(C)c(=O)c3ccccc23)ccc1N1CCOCC1	i	1%	-1%	-7%	i	12%
CN(Cc1ccccc1)Cc1nc2c(c(=O)n(C)c(=O)n2C)n1CCc1ccccc1	i	7%	13%	-2%	i	0%
CCCOc1ccc(NC(=O)CC2C(=O)N(CC)C(=S)N2CCCN2CCN(Cc3ccccc3)CC2)cc1 (stereo unspecified)	u	u	16µM*	u	u	16µM*
O=S1(=O)CCO[C@H]2Cc3ccccc3[C@H]2N1Cc1cccc(F)c1	i	18%	-3%	6%	i	-1%
O=C(Nc1cc(Cl)ccc1O)c1cc(-c2ccco2)on1	i	0%	0%	1%	i	-9%
CS(=O)(=O)n1nc(C(=O)N2CCOCC2)nc1N	i	-32%	-2%	-1%	i	12%
CCc1nc(NCCc2ccccn2)c2nnn(Cc3ccccc3F)c2n1	i	u	0%	-11%	i	-5%
CCC(=O)n1nc(-c2ccccc2)nc1SCC(=O)Nc1ccc(C)cc1	i	0%	0%	-19%	21µM*	2%
O=C(CCCCCn1c(=S)[nH]c2ccc(N3CCOCC3)cc2c1=O)NCc1ccccc1Cl	i	18µM*	-10%	u	i	-10%
CC(=O)c1ccc(N2CCC(c3cc(-c4ccc(Cl)cc4Cl)n[nH]3)CC2)c([N+](=O)[O-])c1	u	u	14µM*	u	15µM*	u
N=c1c2c(n(Cc3ccc(F)cc3)c3c1CCC3)CCC2	i	-3%	7.1µM*	-4%	i	10µM*
COc1cccc(OC)c1-c1nn2c(-c3ccccc3Cl)nnc2s1	i	0%	-2%	-9%	9.2µM*	-9%
COc1ccc(C(=O)c2nccc3cc(OC)c(OC)cc23)cc1OC	i	4%	-1%	0%	16µM*	2%
O=C(CN1C(=O)NC2(CCCCC2)C1=O)Oc1ccc2ccc(=O)oc2c1	i	u	4%	10µM*	i	0%
Cc1c(C(=O)NCc2ccc3c(c2)OCCO3)sc(=O)n1Cc1ccc2c(c1)OCO2	i	x	-16%	x	u	2%
CC(C)COc1ccc(Cc2cnc(N)nc2N)cc1	u	u	-18%	0%	i	-22%
COc1cc(-c2nn3c(COc4ccccc4)nnc3s2)cc(OC)c1OC	i	8%	-14%	-5%	5.2µM*	-5%
Cc1ccc(C)c(N2CCN(C(=O)Cc3ccc(-n4c(=O)[nH]c5ccsc5c4=O)cc3)CC2)c1	i	u	-8%	-2%	i	-14%
Cc1cc(C)c2nc(NNC(=O)c3ccc(S(=O)(=O)N4CCCC(C)C4)cc3)sc2c1 (stereo unspecified)	4.1µM*	15µM*	u	u	i	u
Cc1nn(C(C)C(=O)NCc2ccc(Cl)cc2)c(=O)c2cc3occc3n12 (stereo unspecified)	i	3%	13%	0%	i	-2%
O=C(CCCNS(=O)(=O)c1cccc2nsnc12)NCc1ccccc1	i	0%	12%	2%	i	12%
O=C(Nc1ccccc1F)c1ccc2nc(N3C(=O)CCC3=O)sc2c1	i	4%	23%	2%	i	20%
CC(C)(C)c1cnnn1-c1ccc(C=O)cc1	i	0%	-5%[9.24 µM]	-1%	i	u
SMILES	KB-3-1 tox	MCF10A rerep	HT1080-NT tox	SW480 rereplic	KB-V1 MDR tox	HT1080 IDH1KD tx
COC(=O)c1ccc(NC(=O)CC2C(=O)N(c3ccc(C)cc3)C(=O)N2CC(C)C)cc1 (stereo unspecified)	i	-3%	4%	6%	23µM*	-19%
C[C@H](CO)N1C[C@H](C)[C@H](CN(C)C(=O)Cc2cccnc2)Oc2ncc(Br)cc2C1=O	i	x	4%	x	i	11%
COCc1cc(C)nc2sc(C(=O)Nc3cccc(OC)c3)c(N)c12	i	10µM*	9%	18µM*	i	2%
COc1ccc(-n2cnnc2SCC(=O)NC2CC2)cc1	i	x	-1%	x	i	5%
O=S(=O)(Nc1ccc(N=Nc2ccccc2)cc1)c1ccccc1	i	u	15%	0%	3.3µM*	-15%
COc1ccc(C)cc1NC(=O)Nc1ccc2c(c1)CCC2	i	23µM*	-5%	-9%	i	0%
CCc1ccccc1Nc1nc(N)nc(COC(=O)c2cccn2C)n1	i	u	u	13%	15µM*	6.3µM*
O=C(COc1ccccc1CNCc1ccccc1)Nc1ccccc1	i	-13%	u	2%	i	11µM*
CCOc1cc(CNCCO)cc(Br)c1OCc1ccc(Cl)cc1Cl	u	u	u	u	u	21µM*
COC(=O)[C@@]1(Cc2ccc(OC)cc2)[C@H]2c3cc(C(=O)N4CCCC4)n(Cc4ccsc4Br)c3C[C@H]2CN1C(=O)c1ccccc1	18µM*	x	u	x	u	u
Cc1ccc(CNc2c(C=O)c(=O)[nH]c3ccccc23)cc1	i	0%	-13%	0%[9.22 µM]	i	-1%
NNC(=O)C(=O)Nc1ccc(O)cc1	u	u	7.3µM*	-29%	i	u
Cn1c(-c2cccc(OCc3ccccc3)c2)nc2c1c(=O)[nH]c(=O)n2Cc1ccccc1	15µM*	u	11%	0%	u	11%
COc1ccc(CCNC(=O)C2CCN(C(=O)c3ccc(F)cc3)CC2)cc1	i	0.65µM*	-1%	u	i	3%
Cc1cc(=O)[nH]c(N=N/C(=N/Nc2ccccc2C)c2ccccc2)n1	4.6µM*	19%	u	5.2µM*	i	u
CSc1n[nH]c(NCc2ccccc2)n1	i	-1%	2%	-4%	i	13%
COc1ccc(CCn2c3c(c(=O)[nH]c2=S)CN(Cc2ccccc2)CN3)cc1OC	x	x	-1%	x	x	-15%

Screens deposited in PubChem by National Center for Advancing Translational Sciences (NCATS).
